# Data taken from PubChem BioAssay (NCATS).
# Several values for one entry are separate records, joined by “and”; a condition that tells them apart may be missing. Equal values may be shown once. Inconclusive results are not listed. A call without a number means that no potency is given here. Some structures have more than one record in an assay (separate samples or runs), and their calls can disagree. Activity calls are given as the source filed them. Unless noted, calls come from the whole dose curve; as a rule, active = well fitted curve in the direction sought with a large enough effect; inconclusive = small, poorly fitted or top-dose-only effect, or another doubt; inactive = no such curve, though single readings can be large; an effect the other way counts as inactive or inconclusive.
# Assays:
# [1] = High-throughput drug toxicity screening in the BPDCN cell line Cal-1 (AID 1224825; call rule not given here); details: Cal-1 BPDCN cell viability, qHTS; at 45.8 µM (top of the series) unless noted
# How it was run: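 500 Cal-1 cells/well, RPMI + glutamine + 10% FBS (phenol red-free); cpd added by pin tool; 48 h, 37C, 5% CO2; CTG 15 min RT, lumi read. Normalised: DMSO 100%, bortezomib 9.2 uM 0%.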
# [2] = qHTS assay for measurement of the activity of small molecule inhibitors on Zika virus induced Caspase-3 activity in human iPSC derived neural progenitor cells (hNPCs) (AID 1224857); note: nearly all actives have a fitted effect of over 65% in size
# How it was run: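 Cells were plated at 350 per well and grown 16 to 20 hours. Compound pretreatment lasted one hour, after which ZIKV (2 FFU/cell) was added for 6 hours. Percent inhibition was normalized between uninfected and infected controls.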
# [3] = qHTS Screen of the MIPE 4.0 Collection Against Ewings Sarcoma (RDES) (AID 1259252); note: nearly all actives have a fitted effect of over 35% in size; note: potency is the fitted concentration of half-maximal effect
# How it was run: (§1)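 After a 4 h attachment period in RPMI/5% FBS, cells were pin-dosed with test compounds; DMSO served as negative and 9.2 uM bortezomib (final) as positive control. Luminescent CellTiter-Glo signal at 48 h defined viability.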
# [4] = qHTS Screen of the MIPE 4.0 Collection Against Ewings Sarcoma (TC71) (AID 1259253); note: nearly all actives have a fitted effect of over 40% in size; note: potency is the fitted concentration of half-maximal effect
# How it was run: as §1
# [5] = qHTS assay to identify small molecule inhibitors of chordoma cells - UCH-1 (AID 1259355); note: nearly all actives have a fitted effect of over 55% in size; note: potency is the fitted concentration of half-maximal effect
# How it was run: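 Seed 800 cells per well; incubate overnight at 37 C, 5% CO2. Add test compounds (15 concentrations), then the auranofin–topoisomerase-agent combination. Incubate 48hr, add CellTiter-Glo, wait 30min, read luminescence.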
# [6] = qHTS assay to identify small molecule inhibitors of chordoma cells - UCH-2 (AID 1259356)
# [7] = P-glycoprotein substrates identified in KB-8-5-11 adenocarcinoma cell line, qHTS therapeutic library screen (AID 1346987); note: nearly all actives have a fitted effect of over 65% in size; note: potency is the fitted concentration of half-maximal effect
# How it was run: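 KB-8-5-11, a colchicine-selected P-gp-overexpressing KB-3-1 subline, was grown without colchicine for the assay. Cells were seeded at 500 cells/well, dosed in concentration-response and incubated 72 h at 37 degree C, 5% CO2. Viability was read by CellTiter-Glo luminescence.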
# [8] = qHTS Screen of the MIPE 4.0 Collection Against Ewings Sarcoma (EW8) (AID 1259255); note: nearly all actives have a fitted effect of over 35% in size; note: potency is the fitted concentration of half-maximal effect
# How it was run: as §1
# [9] = qHTS Screen of the MIPE 4.0 Collection Against Ewings Sarcoma (TC32) (AID 1259256); note: nearly all actives have a fitted effect of over 45% in size
# How it was run: as §1
# [10] = Identifying Small Molecule Inhibitors of Pancreatic Cancer Stem Cells (SN12C, Adherent) (AID 1259358);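 note: cell survival measured after 48 h of compound exposure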
# How it was run: (§2)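 Adherent (2D) versus sphere (3D) formats; spheres generated 14 d in SCM beforehand. Compound transferred by pin tool after 4 h, 48 h incubation, CellTiter-Glo endpoint.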
# [11] = Identifying Small Molecule Inhibitors of Pancreatic Cancer Stem Cells (SN12C, Spheroid) (AID 1259360); details: Potency: SN12C spheroid viability
# How it was run: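 Monolayer and spheroid cultures are compared. Spheroids form over 14 days in stem cell medium on hydrogel-coated low-attachment plates, then are exposed to compound for 48 h before CellTiter-Glo luminescence.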
# [12] = Identifying Small Molecule Inhibitors of Pancreatic Cancer Stem Cells (A278, Adherent) (AID 1259361);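 note: viability read after 48 h compound exposure; nearly all actives have a fitted effect of over 35% in size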
# How it was run: as §2
# [13] = target: Atrial natriuretic peptide receptor 2 (Homo sapiens) (UniProt P20594); experiment: Natriuretic polypeptide receptor (hNpr2) antagonism - Pilot subtype selectivity assay (AID 1347050; calls by dose curve)
# Chain of Atrial natriuretic peptide receptor 2 (Homo sapiens) (P20594 whole entry, looked up): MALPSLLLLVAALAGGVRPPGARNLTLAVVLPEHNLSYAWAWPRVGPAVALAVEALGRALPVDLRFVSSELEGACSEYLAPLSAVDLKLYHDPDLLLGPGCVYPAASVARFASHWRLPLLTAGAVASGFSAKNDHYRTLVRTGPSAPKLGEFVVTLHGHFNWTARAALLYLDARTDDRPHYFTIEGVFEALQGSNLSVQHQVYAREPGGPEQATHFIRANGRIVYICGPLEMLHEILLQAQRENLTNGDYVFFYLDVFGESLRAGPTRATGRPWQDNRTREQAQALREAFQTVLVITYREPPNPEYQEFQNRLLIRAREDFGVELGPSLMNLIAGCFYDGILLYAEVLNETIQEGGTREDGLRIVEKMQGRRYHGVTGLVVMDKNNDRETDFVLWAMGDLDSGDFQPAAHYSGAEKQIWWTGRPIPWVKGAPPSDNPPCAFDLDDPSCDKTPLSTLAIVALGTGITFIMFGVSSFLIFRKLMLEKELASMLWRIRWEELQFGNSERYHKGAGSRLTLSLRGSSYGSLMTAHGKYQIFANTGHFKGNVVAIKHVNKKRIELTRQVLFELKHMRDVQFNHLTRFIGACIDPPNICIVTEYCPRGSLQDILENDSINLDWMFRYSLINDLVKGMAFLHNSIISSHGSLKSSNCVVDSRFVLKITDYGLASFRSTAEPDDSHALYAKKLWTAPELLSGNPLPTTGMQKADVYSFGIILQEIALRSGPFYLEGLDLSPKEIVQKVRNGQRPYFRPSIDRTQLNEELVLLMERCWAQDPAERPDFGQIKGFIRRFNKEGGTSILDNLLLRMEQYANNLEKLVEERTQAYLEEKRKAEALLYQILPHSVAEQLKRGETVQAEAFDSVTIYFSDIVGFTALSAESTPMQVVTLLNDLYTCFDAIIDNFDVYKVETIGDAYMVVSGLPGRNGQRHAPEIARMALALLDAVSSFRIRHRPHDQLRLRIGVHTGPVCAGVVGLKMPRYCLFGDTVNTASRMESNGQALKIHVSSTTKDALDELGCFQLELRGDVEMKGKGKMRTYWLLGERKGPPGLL
# How it was run: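 Pilot selectivity screen against hNpr2: HEK293 cGMP-sensor cells are treated with LOPAC1280 compounds, then with hNppC peptide at 1 nM final. The cGMP-driven luminescence change over 20 min at room temperature is the read-out.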
# [14] = P-glycoprotein substrates identified in KB-3-1 adenocarcinoma cell line, qHTS therapeutic library screen (AID 1346986); note: nearly all actives have a fitted effect of over 60% in size
# How it was run: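 Cells seeded 500/well in DMEM/10% FCS; compounds pinned in dose-response; 72 h incubation; CellTiter-Glo added, 5 min, luminescence. KB-8-5-11 run ±tariquidar to test reversal of P-gp resistance.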
# [15] = Natriuretic polypeptide receptor (hNpr1) antagonism - Pilot counterscreen GloSensor control cell line (AID 1347045; calls by dose curve)
# How it was run: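 HEK293 cGMP GloSensor cells preloaded 2 h with 2% GloSensor reagent, then compound 30 min before baseline luminescence read. Stimulated with 50 uM sodium nitroprusside, 20 min at room temperature, then read again; counterscreen for Npr1 antagonism.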
# [16] = target: Atrial natriuretic peptide receptor 1 (Homo sapiens) (UniProt P16066); experiment: Natriuretic polypeptide receptor (hNpr1) antagonism - Pilot screen (AID 1347049; calls by dose curve;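 note: agonist-evoked cGMP luminescence read 20 min after hNppA addition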)
# Chain of Atrial natriuretic peptide receptor 1 (Homo sapiens) (P16066 whole entry, looked up): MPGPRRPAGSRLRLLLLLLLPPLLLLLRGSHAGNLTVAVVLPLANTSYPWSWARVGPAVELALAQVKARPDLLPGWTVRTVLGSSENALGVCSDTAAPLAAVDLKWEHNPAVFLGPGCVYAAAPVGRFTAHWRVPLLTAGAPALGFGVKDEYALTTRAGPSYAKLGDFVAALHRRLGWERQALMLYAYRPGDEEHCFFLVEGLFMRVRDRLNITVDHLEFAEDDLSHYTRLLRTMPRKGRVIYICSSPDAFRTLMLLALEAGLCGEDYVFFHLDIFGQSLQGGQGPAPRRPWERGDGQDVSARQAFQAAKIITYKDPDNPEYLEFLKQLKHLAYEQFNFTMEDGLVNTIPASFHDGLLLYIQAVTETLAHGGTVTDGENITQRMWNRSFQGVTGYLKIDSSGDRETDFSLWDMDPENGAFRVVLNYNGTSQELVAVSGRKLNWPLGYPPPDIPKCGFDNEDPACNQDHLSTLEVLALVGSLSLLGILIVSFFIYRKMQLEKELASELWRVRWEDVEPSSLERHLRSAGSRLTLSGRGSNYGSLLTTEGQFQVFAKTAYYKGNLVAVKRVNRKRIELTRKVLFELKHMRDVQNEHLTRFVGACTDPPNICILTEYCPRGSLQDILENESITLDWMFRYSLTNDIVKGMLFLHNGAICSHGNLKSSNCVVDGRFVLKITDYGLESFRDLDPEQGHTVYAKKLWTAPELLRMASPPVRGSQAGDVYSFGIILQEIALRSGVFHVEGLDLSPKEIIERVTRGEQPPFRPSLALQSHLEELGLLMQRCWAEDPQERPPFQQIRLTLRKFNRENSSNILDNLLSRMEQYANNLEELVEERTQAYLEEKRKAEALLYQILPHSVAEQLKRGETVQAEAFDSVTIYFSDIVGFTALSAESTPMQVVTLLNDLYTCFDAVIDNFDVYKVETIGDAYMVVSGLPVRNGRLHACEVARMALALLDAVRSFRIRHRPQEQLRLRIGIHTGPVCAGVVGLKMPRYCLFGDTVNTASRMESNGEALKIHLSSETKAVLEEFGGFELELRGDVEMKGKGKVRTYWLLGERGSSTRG
# How it was run: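 Readout is cGMP-driven firefly luciferase luminescence in HEK293 cells carrying hNpr1 and a PDE5-domain GloSensor, read before and 20 min after 0.1 nM hNppA stimulation. Cells had 2% substrate reagent for 2 h and test compound for 30 min.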
smiles,measurement,setting,value
O=C(O)CCNC(=O)c1ccc(N=Nc2ccc(O)c(C(=O)O)c2)cc1,viability (% of control),[1],130%
same,Potency,[2],inactive
same,Potency,[3],9.35 µM (active)
same,Potency,[4],9.35 µM (active)
same,Potency,[5],inactive
same,Potency,[6],inactive
same,Potency,[7],inactive
C[C@@H](N)C1CCC(C(=O)Nc2ccncc2)CC1 (stereo not given in full),viability (% of control),[1],79.9%
same,Potency,[2],inactive
same,Potency,[3],18.7 µM (active)
same,Potency,[4],inactive
same,Potency,[8],inactive
same,Potency,[9],inactive
same,Potency,[10],inactive
same,Potency,[11],inactive
same,IC50 (viability decrease),[12],inactive
same,Potency,[13],inactive
O=C1CCc2ccc(OCCCCN3CCN(c4cccc(Cl)c4Cl)CC3)cc2N1,viability (% of control),[1],110%
same,Potency,[2],inactive
same,Potency,[6],inactive
same,Potency,[7],inactive
CCOc1cc(CC(=O)N[C@@H](CC(C)C)c2ccccc2N2CCCCC2)ccc1C(=O)O,viability (% of control),[1],27.5%
same,Potency,[2],inactive
same,Potency,[3],inactive
same,Potency,[4],inactive
same,Potency,[8],inactive
same,Potency,[9],inactive
same,Potency,[5],inactive
same,Potency,[6],inactive
same,Potency,[14],inactive
same,Potency,[7],inactive
Nc1cccc2c1CN(C1CCC(=O)NC1=O)C2=O (stereo not given),viability (% of control),[1],101% [at 92.2 µM]
same,Potency,[2],inactive
same,Potency,[3],inactive
same,Potency,[8],inactive
same,Potency,[9],inactive
same,Potency,[5],inactive
same,Potency,[6],inactive
same,Potency,[10],inactive
same,Potency,[11],inactive
COC(=O)C1=C(C)NC(C)=C(C(=O)OCCCN2CCC(c3ccccc3)(c3ccccc3)CC2)C1c1cccc([N+](=O)[O-])c1 (stereo not given),viability (% of control),[1],123%
same,Potency,[2],inactive
same,Potency,[4],20.9 µM (active)
same,Potency,[8],18.7 µM (active)
same,Potency,[5],31.6 µM (active)
same,Potency,[7],inactive and 10.3 µM (active)
COc1cc(OC)c(C(=O)CCCN2CCCC2)c(OC)c1,viability (% of control),[1],101%
same,Potency,[2],inactive
same,Potency,[3],inactive
same,Potency,[4],inactive
same,Potency,[8],inactive
same,Potency,[5],inactive
same,Potency,[6],inactive
same,Potency,[7],inactive
O=C1c2ccccc2-c2n[nH]c3cccc1c23,viability (% of control),[1],3.95%
same,Potency,[2],inactive
same,Potency,[5],inactive
same,Potency,[6],inactive
same,Potency,[7],18.4 µM (active)
same,Potency,[15],inactive
same,Potency,[13],inactive
COc1ccccc1N1CCN(CCN(C(=O)C2CCCCC2)c2ccccn2)CC1,viability (% of control),[1],80.8%
same,Potency,[2],inactive
same,Potency,[3],inactive
same,Potency,[4],inactive
same,Potency,[8],inactive
same,Potency,[9],inactive
same,Potency,[15],inactive
same,Potency,[16],inactive
same,Potency,[13],inactive
